# “And” between values parts separate entries of the source, which are not always exact repeats. Equal values may be shown once. Compounds without any hit were thinned out: in the full panel of roughly 83,000, 20% have a hit.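 Testing used 96-well plates and a 48-hour single-concentration exposure. Example: -40 means 40% of the starting cells died.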 The source made the active and inactive calls. Rule for the calls: active = growth percent below 10; inactive = the rest.
# Tested on: MDA-MB-468 breast
# Assay: NCI-60 one-dose screen, 48 h (100 = growth as untreated, 0 = no growth, -100 = all killed)
# Details: 10 µM unless noted
row,Compound,growth
1,N#Cc1ccc(NC(=O)Nc2nc3ccc(OC(F)(F)F)cc3s2)cc1,-2.64% (active)
2,Cl.Fc1c[c-]c(-c2ccccn2)c(F)c1.[Pt].c1ccc([PH+](CC[PH+](c2ccccc2)c2ccccc2)c2ccccc2)cc1,-79.2% (active)
3,CN(C)c1ccc(C(=NO)c2ccc(N(C)C)cc2)cc1,-0.198% (active)
4,COc1cc(/C=N/Nc2ncnc3c2c(C)nn3-c2ccc(F)cc2)ccc1O,92% (inactive)
5,Cc1cc(N=O)cc(C(C)(C)C)c1O,91% (inactive)
6,O=C(Cn1c(=O)sc2nc3ccccc3nc21)Nc1ncc(Cc2cccc(Cl)c2Cl)s1,107% (inactive)
7,O=C(CCc1nnc2sc(Cc3ccccc3Cl)nn12)c1nc2ncccc2[nH]1,95.9% (inactive)
8,NCCSC(C[N+](=O)[O-])c1ccccc1Cl (stereo not given),10.2% (inactive)
9,CCCCCCCCCCCCCCCCCCNC(=O)[C@H]1CSC(c2ccc(OC)cc2O)N1 (stereo not given in full),115% (inactive)
10,O=S1(=O)CC(Br)C(Br)C1 (stereo not given),37% (inactive) and 75.6% (inactive)
11,CCOC(=O)C1=C(C(=O)c2ccc(Br)cc2)C(c2ccc(Br)cc2)NC(=S)N1 (stereo not given),103% (inactive)
12,c1c2c(cc3c1OCO3)Cc1cc3c(cc1Cc1cc4c(cc1C2)OCO4)OCO3,106% (inactive)
13,N#C/C(=C\c1ccc(-c2ccc(Cl)cc2Cl)o1)c1ccc(F)cc1,96.3% (inactive)
14,CC12CCC3C(=CCc4cc(O)ccc43)C1CCC2=O (stereo not given),96.9% (inactive)
15,C=C1C(=O)O[C@H]2[C@H]1CC/C(COC(=O)C(=O)c1c[nH]c3ccc(OC)cc13)=C\CC[C@@]1(C)O[C@@H]21,-67.5% (active)
16,COc1ccc(-c2cc(NC(=O)Nc3ccc4ncsc4c3)no2)cc1,99.2% (inactive)
17,O=[N+]([O-])c1ccc(O)c2ncccc12,30.6% (inactive) and 1.77% (active)
18,Cc1ccsc1C(NC(=O)c1ccccc1)c1cc(Cl)c2cccnc2c1O (stereo not given),4.52% (active)
19,CCOC(=O)C(CCC#N)(CCC#N)C(=O)OCC,99.9% (inactive)
20,COc1cccc(-c2nc(-c3ccc(NS(=O)(=O)c4ccccc4)cc3)[nH]c2-c2ccnc(Br)c2)c1,18.3% (inactive)
21,COc1ccc(Nc2ncccc2C(=O)NCc2cn(Cc3cc(OC)cc(OC)c3)nn2)cc1,103% (inactive)
22,COC1=C(OC)C(=O)C(CCCCCCCCCCO)=C(C)C1=O,-34.8% (active)
23,Cn1cc(-c2nc3c(F)cc4[nH]ncc4c3c3c2CCCC3)c(C(F)F)n1,52.9% (inactive)

row,Compound,growth
1,NC(=O)c1cc(I)ccc1NC(=O)/C=C/c1ccccc1Cl,17.3% (inactive)
2,O=C(O)c1occ(Cl)c1Cl,107% (inactive)
3,Nc1ccc(-c2nnc(SCc3ccc(O)c4ncccc34)o2)cc1,-20.7% (active)
4,COc1ccc(NC(=O)Nc2ccc(OCCCCCC(=O)NO)cc2)cc1,93.1% (inactive)
5,COCCNc1ccc2ncc(C#Cc3cncc(C(=O)Nc4ccc(CN5CCN(C)CC5)c(C(F)(F)F)c4)c3)n2n1,-59.9% (active)
6,N=C1c2nc3n(c2C(=O)c2nc4n(c21)CCCCC4)CCCCC3,99.8% (inactive)
7,Oc1ccccc1/C=N/N1CCCCCC1,107% (inactive)
8,C=CCC(=O)N[C@H](/C=C/C(=O)O)Cc1ccc(-c2cc(Cl)cc(Cl)c2)cc1,101% (inactive)
9,Cc1ccc(-c2c3c(N)c4c(nc3nc3c2c(C)nn3-c2ccccc2)CCCC4)cc1,107% (inactive)
10,Cc1[nH]c(C(=O)Nc2ccc(C(N)=O)cc2OC(C)C)c(Cl)c1Cl,68.4% (inactive)
11,Nc1cc(N)c(N)cc1N,84.7% (inactive)
12,NC(CSC(c1ccccc1)(c1ccccc1)c1ccc(Cl)cc1)C(=O)O (stereo not given),-6.09% (active)
13,Cc1nc(-c2cn3c(n2)-c2ccc(-c4cnn(C(C)(C)C(N)=O)c4)cc2OCC3)n(C(C)C)n1,-20.6% (active)
14,C=C(C)[C@@H]1CC[C@]2(C(=O)NC3CCCCC3)CC[C@]3(C)[C@H](CC[C@@H]4[C@@]5(C)CC[C@H](N)C(C)(C)[C@@H]5CC[C@]43C)[C@@H]12,103% (inactive)
15,COc1cccc(Nc2ncnc3cc(NC(=O)CCl)ccc23)c1,-56% (active)
16,N#Cc1nc(-c2ccccc2)oc1S(=O)(=O)NCC(c1ccc(Cl)cc1)N1CCCCC1 (stereo not given),41.4% (inactive)
17,O=C1CCCC2=C1C(c1c[nH]c3ccc(Br)cc13)Cc1cc(Br)ccc1N2 (stereo not given),-6.51% (active)
18,CN1CCN(CCCNC(=O)c2c3c(n4ccccc24)C(=O)c2ncccc2C3=O)CC1,-59.9% (active)
19,COc1ccc(N2CCN(c3ccc(NC4=C(Cl)C(=O)c5ncccc5C4=O)cc3)CC2)cc1,-53.9% (active)
20,c1cc2c(ccc3[nH]c(-c4ccc5[nH]ncc5c4)c4c(c32)CCCC4)n1,76.7% (inactive)
21,Cc1ccc(S(=O)(=O)N2CCCC2CO)cc1 (stereo not given),86.3% (inactive)
22,Nc1ccc(-c2cc3c(Nc4ccc(OCc5cccc(F)c5)c(Cl)c4)ncnc3s2)cc1,14.2% (inactive)

# Source: PubChem BioAssay (NCI)
